tim23-1 inh – growth inhibitors of tim23-1 mutant yeast, primary screen, luminescence, uHTS | AID 463212, 2010 | inhibition, % at 20 µM | S. cerevisiae tim23-1 growth, BacTiter-Glo luminescence, 24 h | 1.3% of 330,000 active;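 active = growth inhibition of the mutant yeast at or above 50%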;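 also: temperature-sensitive mutant grown at 25 °C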
TIM10 inh – growth inhibitors of isogenic TIM10 control yeast, primary screen, counter-screen for tim10-1 yeast inhibitor project, luminescence, uHTS | AID 463195, 2010 | 1.4% of 330,000 active | inhibition, % at 10 µM | S. cerevisiae TIM10 strain growth, BacTiter-Glo luminescence, 24 h;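 active = inhibition of 40% or more at the single tested concentration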;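 also: wild-type TIM10 isogenic control strain grown at permissive 25 °C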
NALP3 yeast inh – NALP3 inflammasome inhibitors in reconstituted yeast, primary screen, luminescence, uHTS | Yeast reconstituted NLRP3/ASC/caspase-1, beta-gal luminescence, 24 h | inhibition, % at 10 µM | 0.39% of 330,000 active;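 active = inhibition of 50% or more; inactive = inhibition below 50%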
PfHsp90 yeast 2 – growth inhibition of PfHsp90-expressing yeast, primary screen, antimalarial PfHsp90 inhibitor project, S. cerevisiae, BacTiter-Glo luminescence, single point, set 2. BacTiter-Glo ATP, 48 h; yeast lacking PDR1 and PDR3 efflux regulators. inhibition, % at 9.4 µM. 0.32% of 310,000 active;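 active = every replicate shows inhibition above about 80%, whatever the replicate mean, limit read from the data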
tim10-1 inh – growth inhibitors of tim10-1 mutant yeast, primary screen, luminescence, uHTS; 2.2% of 330,000 active; AID 463190, 2010; S. cerevisiae tim10-1 ts strain growth, BacTiter-Glo, 24 h; inhibition, % at 20 µM;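 active = inhibition of at least 40%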;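 also: mutant grown at 25 °C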
tim10-1 confirm – growth inhibitors of tim10-1 mutant yeast, confirmation, single concentration, luminescence, S. cerevisiae. shares compounds with tim10-1 inh. S. cerevisiae tim10-1 ts strain growth, BacTiter-Glo, 24 h. inhibition, % at 20 µM. 56% of 7,400 active. AID 463213, 2010;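 active = inhibition of yeast growth at or above a set limit in either of two repeat tests at 20 µM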;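 also: tim10-1 mutant grown at permissive 25 °C to find synthetic lethal compounds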
tim10 confirm – growth inhibitors of wild-type TIM10 yeast, confirmation, counter-screen for tim10-1 synthetic lethality project, single concentration, luminescence, S. cerevisiae; AID 463215, 2010; S. cerevisiae tim10 strain growth, BacTiter-Glo luminescence, 24 h; inhibition, % at 10 µM; shares compounds with TIM10 inh; 63% of 4,600 active;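 active = inhibition of yeast growth at or above a set limit in either of two replicates at 10 µM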; also: this counterscreen used the strain with wild-type TIM10
Each line names hits and unclear results; the compound was inactive in the other large screens (follow-up assays come after a bar, where shown). This is a sample that favours compounds with a hit; in the whole collection about 3.7% have one here.

CCOc1ccc(S(=O)(=O)N2CCOCC2)cc1NC(=O)CSCc1ccc(C)cc1	none
C/C(=N\NC(=O)c1cc(Br)ccc1O)c1ccccn1	none
CNc1ccccc1C(C)(C)c1cc(-c2cccc([N+](=O)[O-])c2)no1	tim10-1 inh 42.6 | tim10-1 confirm 33.4
CCCCN(C1CCS(=O)(=O)C1)S(=O)(=O)c1cc(C)ccc1C (centres undefined)	none
Cc1ccc(C(=O)O/N=C(\N)Cc2cccc3ccccc23)cc1	TIM10 inh 42, tim10-1 inh 49 | tim10-1 confirm 52 | tim10 confirm 73
COC(=O)c1ccc(CN2CCCC(CO)(Cc3ccc(F)cc3F)C2)cc1 (centres undefined)	none
N#C/C(=C\c1ccccc1)C(=O)Nc1cc(S(=O)(=O)N2CCOCC2)ccc1N1CCCC1	TIM10 inh 49.5, tim10-1 inh 52.3 | tim10-1 confirm 32.5 | tim10 confirm inactive
N/C(=N\OC(=O)CC1CCCCC1)c1cccc(Br)c1	TIM10 inh 73.0, tim10-1 inh 62.1 | tim10-1 confirm 66.9 | tim10 confirm 61.9
CC(=O)c1c(C)[nH]c(C(=O)Nc2nc(-c3ccc(-c4ccccc4)cc3)cs2)c1C	tim10-1 inh 45.4 | tim10-1 confirm inactive
CC1=C[C@H](C)[C@H](c2c(F)cccc2Cl)CC1=O	none
CC(=O)Nc1ccc(S(=O)(=O)N2CCC(C(=O)c3ccc(Cl)cc3)CC2)cc1	none
CCc1noc(C)c1C(=O)Nc1ncc(C)s1	none
O=C(N1CCN=C1SCc1cccnc1)C12CC3CC(CC(C3)C1)C2	TIM10 inh 45, tim10-1 inh 45 | tim10-1 confirm 40 | tim10 confirm 47
CN(C)CCNC(=O)C(c1ccccc1)c1ccccc1	none
CC(C)(C)C(=O)CN1C(=O)NC2(CCCc3ccccc32)C1=O (centres undefined)	none
CCCN(CCC)C(=S)NC(=O)c1ccc(Cl)cc1Cl	TIM10 inh 40, tim10-1 inh 54 | tim10-1 confirm inactive | tim10 confirm 37
O=C(CNc1cccc2ccccc12)N/N=C/C(Br)=C/c1ccccc1	tim10-1 inh 41 | tim10-1 confirm 31
Cc1nn(C)c(C(=O)Nc2ccc(S(=O)(=O)NC34CC5CC(CC(C5)C3)C4)cc2)c1Br	TIM10 inh 58, PfHsp90 yeast 2 inconclusive, tim10-1 inh 54 | tim10-1 confirm 45 | tim10 confirm inactive
Cc1nn(-c2ccc(NC(=O)c3ccncc3)cc2)c(C)c1Cl	none
c1ccc(-c2nnc3nc(N4CCCCC4)nc(N4CCCCC4)n23)cc1	none (no result: tim23-1 inh, TIM10 inh, NALP3 yeast inh, tim10-1 inh)
c1ccc(-c2nnc(N3CCN(c4ccccn4)CC3)c3ccccc23)cc1	TIM10 inh 40.7, tim10-1 inh 52.4 (no result: PfHsp90 yeast 2) | tim10-1 confirm inactive | tim10 confirm inactive
OC(COc1ccc(Br)cc1)Cn1ccnc1 (centres undefined)	none
O=S(=O)(NCc1ccc(Cl)cc1Cl)c1ccc(N2CCOCC2)nc1	none
C/C(=N\N=c1/sc2ccccc2n1C)c1ccccn1	TIM10 inh 43, tim10-1 inh 43 | tim10-1 confirm 35 | tim10 confirm inactive
O=C(Nc1ccccn1)c1ccc([N+](=O)[O-])o1	TIM10 inh 44, tim10-1 inh 44 | tim10-1 confirm 39 | tim10 confirm 35
Cc1ncc(CO)c(/C=N/NC(=S)Nc2ccc(Cl)c(Cl)c2)c1O	TIM10 inh 92, tim10-1 inh 51 | tim10-1 confirm 33 | tim10 confirm 38
COc1ccc(-c2cc(C(=O)N3CCN(C(c4ccccc4)c4ccccc4)CC3)no2)cc1OC	TIM10 inh 55.9, tim10-1 inh 51.5 | tim10-1 confirm 60.0 | tim10 confirm 45.4
Cc1cc2ccccn2c1C(=O)c1ccc([N+](=O)[O-])o1	TIM10 inh 77, tim10-1 inh 46 (no result: PfHsp90 yeast 2) | tim10-1 confirm inactive | tim10 confirm 91
O=C1NC(=O)C2(C=C(c3ccccc3)C(O)(c3ccccc3)C2)N1 (centres undefined)	none (no result: tim23-1 inh, TIM10 inh, NALP3 yeast inh, tim10-1 inh)
CC(=O)N(C(C)=O)C1=C(C#N)C2(CCCCC2)Cc2ccccc21	tim10-1 inh 47 | tim10-1 confirm 34
N/C(Cc1ccc(Cl)cc1Cl)=N\OC(=O)c1ccccc1	TIM10 inh 86, tim10-1 inh 65 (no result: PfHsp90 yeast 2) | tim10-1 confirm inactive | tim10 confirm 84
Oc1ccc(/C=N/Nc2nccnc2Cl)c(O)c1	TIM10 inh 70, tim10-1 inh 61 | tim10-1 confirm 28 | tim10 confirm 54
Fc1cccc(Cl)c1CSc1ccc2nnc(-c3ccccn3)n2n1	tim10-1 inh 40 | tim10-1 confirm 31
COc1ccc(C(=O)Nc2ccc(S(=O)(=O)N3CCCC3)cc2)cc1	TIM10 inh 45, tim10-1 inh 55 | tim10-1 confirm inactive | tim10 confirm 33
O=C(C[n+]1ccccc1)Nc1ccccc1C(F)(F)F	none
COc1cccc(OC)c1C(=O)Nc1ccc(Br)c(C(=O)c2ccccc2)c1	tim10-1 inh 41 | tim10-1 confirm inactive
COc1ccc(N2C(=O)CSC23C(=O)N2c4c(cccc43)C(C)=CC2(C)C)cc1 (centres undefined)	none
Cc1[nH]c2ccccc2c1C(=O)COC(=O)c1ccc[n+]([O-])c1	none
Cc1ccc(S(=O)(=O)Nc2ccc3nc(C)sc3c2)cc1	none
CCc1ccc(OCC(=O)O/N=C(\N)Cc2ccc([N+](=O)[O-])cc2)cc1	TIM10 inh 60, tim10-1 inh 57 | tim10-1 confirm 73 | tim10 confirm 41
O=C(Nc1ccc(Cl)c([N+](=O)[O-])c1)ONC1=NCCCCC1	TIM10 inh 54, tim10-1 inh 78 | tim10-1 confirm 77 | tim10 confirm 46
COc1cc(Nc2c3ccccc3nc3ccccc23)cc(OC)c1OC	TIM10 inh 60, tim10-1 inh 78 | tim10-1 confirm 76 | tim10 confirm 38
CN(C)S(=O)(=O)c1ccc(NC(=O)Cn2nc(-c3ccc4c(c3)OCCO4)ccc2=O)cc1	none (no result: tim23-1 inh, TIM10 inh, NALP3 yeast inh, tim10-1 inh)
C/C(=N\NC(=S)NCc1ccccc1)c1ccc(Br)cc1	tim10-1 inh 49 | tim10-1 confirm inactive | tim10 confirm 32
COc1ccc(S(=O)(=O)NNC(=O)Nc2ccc(F)cc2)cc1	none (no result: PfHsp90 yeast 2)
COc1ccc(S(=O)(=O)/N=C2\C=C(Nc3ccc(O)cc3)C(=O)c3ccccc32)cc1	TIM10 inh 52, tim10-1 inh 67 | tim10-1 confirm 62 | tim10 confirm 81

From PubChem BioAssay
